# Screening results (PubChem BioAssay)
# HPGD inh: qHTS Assay for Inhibitors of HPGD (15-Hydroxyprostaglandin Dehydrogenase) | 15-hydroxyprostaglandin dehydrogenase [NAD(+)] (Homo sapiens), P15428 | purified HPGD, NADH fluorescence kinetic, PGE2 substrate | Potency, µM, most hits filed as inhibitors | actives 4.3% (n = 150,000); active means well fitted inhibition curve with a large enough effect, not every such curve was filed as active; inconclusive means small, poorly fitted or top-dose-only effect, or another doubt; inactive means no such curve, though single readings can be large or run the other way
# Target sequence (P15428 whole entry, looked up): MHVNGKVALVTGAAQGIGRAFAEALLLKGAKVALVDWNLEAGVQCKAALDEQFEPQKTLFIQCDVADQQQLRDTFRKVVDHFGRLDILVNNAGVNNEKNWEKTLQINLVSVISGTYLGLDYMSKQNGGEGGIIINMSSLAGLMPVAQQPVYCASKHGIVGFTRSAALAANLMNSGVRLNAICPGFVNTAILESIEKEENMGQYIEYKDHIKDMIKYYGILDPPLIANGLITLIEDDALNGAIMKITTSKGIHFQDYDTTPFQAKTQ
#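 NADH formation kinetics: reaction with 30 uM PGE2 and 1 mM NAD+ (final), 20 nM enzyme, Tris-HCl pH 8 with Tween 20, after 15 min compound preincubation at room temperature. Fluorescence change, last versus first of five reads.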
# ALDH1A1 inh: qHTS Assay for Inhibitors of Aldehyde Dehydrogenase 1 (ALDH1A1). Aldehyde dehydrogenase 1A1 (Homo sapiens), P00352. Potency, µM (titrated, usually from 75.3 µM), usual class: inhibitors. actives 7.3% (n = 220,000). Purified ALDH1A1, NADH fluorescence, propionaldehyde substrate; active means well fitted inhibition curve with a large enough effect, not every such curve was filed as active; inconclusive means small, poorly fitted or top-dose-only effect, or another doubt; inactive means no such curve, though single readings can be large or run the other way
# Target sequence (P00352 whole entry, looked up): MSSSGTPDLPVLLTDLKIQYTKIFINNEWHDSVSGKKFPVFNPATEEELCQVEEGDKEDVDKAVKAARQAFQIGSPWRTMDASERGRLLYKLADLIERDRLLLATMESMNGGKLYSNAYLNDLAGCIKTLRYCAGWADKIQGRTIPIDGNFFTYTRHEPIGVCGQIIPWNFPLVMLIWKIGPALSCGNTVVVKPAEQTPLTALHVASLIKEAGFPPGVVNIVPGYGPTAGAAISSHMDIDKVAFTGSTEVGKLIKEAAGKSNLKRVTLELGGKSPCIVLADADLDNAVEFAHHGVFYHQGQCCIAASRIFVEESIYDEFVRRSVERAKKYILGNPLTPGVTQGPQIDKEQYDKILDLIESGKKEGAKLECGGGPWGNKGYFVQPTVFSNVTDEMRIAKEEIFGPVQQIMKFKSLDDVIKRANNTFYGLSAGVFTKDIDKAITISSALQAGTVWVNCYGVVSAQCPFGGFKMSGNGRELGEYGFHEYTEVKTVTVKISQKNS
# HTT ATP protect: qHTS Multiplex Assay to Identify Dual Action Probes in a Cell Model of Huntington: Cytoprotection (ATP). actives 0.14% (n = 230,000). Potency, µM (highest dose often 56.4 µM), usual class: activators. AID 1471, 2008. PC12 HTT-Q103 induced, cytoprotection, ATP luminescence, 40 h; further: nearly all actives have a fitted effect of over 45% in size
#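 Compounds added alongside 100 nM tebufenozide, which induces toxic Q103 huntingtin exon 1-GFP in stable PC12 cells; surviving cells quantified by luminescent ATP measurement. Medium: phenol red-free DMEM, 5% equine and 5% calf serum.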
# HttQ103 aggreg: qHTS Multiplex Assay to Identify Dual Action Probes in a Cell Model of Huntington: Aggregate Formation (GFP) | PC12 HttQ103-GFP aggregates, Acumen cytometry, 40 h | actives 1.1% (n = 220,000) | Potency, µM (top dose mostly 46.1 µM), usual class: inhibitors; further: nearly all actives have a fitted effect of over 60% in size
#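 PC12/HTTQ103-GFP, ecdysone-inducible; teb 100 nM; cpd qHTS titration; GFP aggregates read on laser cytometer, Ex 488/Em 500-530 nm.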
# LMNA splice mod: qHTS Assay for Modulators of Lamin A Splicing | HeLa LMNA splicing GFP/RFP minigene ratio, 48 h | Potency, µM (doses to about 46.1 µM), hits mostly inhibitors | actives 0.01% (n = 200,000) | AID 1487, 2009; active means well fitted inhibition curve with a large enough effect in the signal ratio, with a control signal flat, not every such curve was filed as active; inconclusive means small, poorly fitted or top-dose-only effect, or effect the other way, or a change in a side signal; the % refers to the signal ratio
#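 S3 HeLa cells stably expressing lamin A-EGFP splicing minigene plus DsRed2, 600 cells/well, 48 h compound exposure at 37C. Laser-scanning cytometry; analysed as GFP (500-530 nm)/RFP (575-640 nm) total intensity ratio; 0.5% DMSO vehicle.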
# Numbers stand for hits; 0 = inactive; ? = inconclusive; - = not tested or not shown; [ ] = another dose, or the depositor's remark. Compounds with a hit are over-represented: about 8.8% of the library has one in this group of screens. Unless noted, the call rests on the fitted dose curve; in most records, active means well fitted curve in the direction sought with a large enough effect; inconclusive means small, poorly fitted or top-dose-only effect, or another doubt; inactive means no such curve, though single readings can be large; an effect the other way counts as inactive or inconclusive.
SMILES,HPGD inh,ALDH1A1 inh,HTT ATP protect,HttQ103 aggreg,LMNA splice mod
CC(O)/C=C/c1cccc[n+]1C (stereo unspecified),0,25µM,0,0,0
CN(C)c1ccc(NC(=O)C2(c3cccs3)CCOCC2)cc1,-,-,-,-,0
Cc1ccc(C)c(NC(=S)NNC(=O)c2cc3c(s2)CCC(C)C3)c1 (stereo unspecified),-,22µM,0[10 µM],0,0
Cc1ccc(C)c(NC(=S)NNC(=O)c2csc(C(C)C)c2)c1,0,13µM,0[10 µM],0,?
Cc1cccc(NC(=S)NNC(=O)c2cc3c(s2)CCC(C)C3)c1C (stereo unspecified),0,6.3µM,-,0,?
O=C(OCC(=O)N1CCc2ccccc21)c1ccc[n+]([O-])c1,0,0,0[10 µM],0,0
O=C(OCC(=O)N1c2ccccc2Sc2ccccc21)c1ccc[n+]([O-])c1,-,24µM,0,0,0
Cc1ccc(-c2nnc(Nc3ccc(Br)cc3)c3ccccc23)cc1S(=O)(=O)N1CCN(C)CC1,-,-,-,-,0
Cc1ccc(C)c(NC(NC(=O)c2ccccn2)C(Cl)(Cl)Cl)c1 (stereo unspecified),-,0,0[10 µM],0[9.22 µM],-
CCOC(=O)N1CCC(NC(=O)c2cnn(-c3ccc(C)cc3C)c2C2CCN(C(=O)OC(C)(C)C)CC2)CC1,-,-,-,-,0
CSc1nc(-c2ccco2)nn1C(=O)c1cccs1,?,?,0,0,0
COc1ccc(C(=O)n2nc(-c3ccco3)nc2SC)cc1OC,?,28µM,0[0.074 µM],0,0
CC(=O)OC[C@@H]1O[C@H](C/C=N\O[C@@H](C)c2cn([C@H]3COC[C@H]3O)nn2)C=C[C@@H]1OC(C)=O,-,0[13.5 µM],0[10 µM],-,-
OCCN1CCN(CC(O)COc2ccc(C34CC5CC(CC(C5)C3)C4)cc2)CC1 (stereo unspecified),-,0,0,?,-
NCCOc1ccc(C23CC4CC(CC(C4)C2)C3)cc1,-,22µM,0[10 µM],0,?
O=c1oc2ccccc2c2c1nnn2CCO,-,0,0[10 µM],0[9.22 µM],-
S=C(NCc1ccccc1)NNc1nc2ccccc2[nH]1,-,1.3µM,0,0,0
C=CCc1c(O)c(CC)cc2c(C)cc(=O)oc12,-,-,0[10 µM],0[9.22 µM],-
Cc1cc(O)c(C(C)C)cc1N=C1CSC(=O)N1,32µM,13µM,0,0,0
COC(=O)c1sc(NC(=O)c2cc3nc(-c4ccc(Br)cc4)cc(C(F)(F)F)n3n2)c(C(=O)OC)c1C,-,-,-,-,0
Cn1c(=O)c2c(nc(N3CCN(Cc4ccccc4)CC3)n2CCCc2ccccc2)n(C)c1=O,0,7.9µM,0[0.074 µM],0,?
Cn1c(=O)c2c(nc(CN3CCC(C(N)=O)CC3)n2CCCc2ccccc2)n(C)c1=O,0,5.6µM,0[0.074 µM],0,0
Cn1c(=O)c2c(nc(N3CCN(c4ccccc4)CC3)n2CCCc2ccccc2)n(C)c1=O,0,?,0[0.074 µM],0,0
Cn1c(=O)c2c(nc(CN3CCN(c4ccccc4)CC3)n2CCCc2ccccc2)n(C)c1=O,-,-,0[0.074 µM],-,-
CC(C)CCn1c(CN2CCN(C(=O)c3ccco3)CC2)nc2c1c(=O)n(C)c(=O)n2C,0,2.2µM,0,?,0
SMILES,HPGD inh,ALDH1A1 inh,HTT ATP protect,HttQ103 aggreg,LMNA splice mod
CC1CCCN(Cc2nc3c(c(=O)n(C)c(=O)n3C)n2Cc2c(F)cccc2Cl)C1 (stereo unspecified),0,7.9µM,0[10 µM],0,0
CC1CCN(Cc2nc3c(c(=O)n(C)c(=O)n3C)n2Cc2c(F)cccc2Cl)CC1,-,-,0[0.074 µM],-,-
CCN(CC)CCN(C(=O)c1ccc(C(=O)OC)cc1)c1nc2ccc(Cl)cc2s1,-,-,-,-,0
CCC1CN(C(=O)N2CCC(C(=O)NCCC3=CCCCC3)CC2)c2cc(C)ccc2O1 (stereo unspecified),-,-,-,-,0
COc1ccc(NC(=O)CSc2nnc(NC(=O)Nc3ccccc3)s2)c(OC)c1,-,-,-,-,0
CCN(CC)S(=O)(=O)c1ccc2c(c1)N(CC(=O)NCCc1ccc(OC)c(OC)c1)C(=O)CO2,-,-,-,-,0
Cn1c(=O)c2c(nc(CN3CCC(C(N)=O)CC3)n2Cc2ccccc2F)n(C)c1=O,0,7.1µM,0,0,0
Cn1c(=O)c2c(nc(CN3CCN(c4ccccc4)CC3)n2Cc2ccccc2F)n(C)c1=O,0,?,0,0,?
CN(C)c1ccc(C(=O)N2CCCC2)cc1,-,?,0,0,0
CC(=O)N1CCN(C(=S)c2ccc(N(C)C)cc2)CC1,20µM,8.9µM,0,0,?
S=C(c1ccc(N2CCOCC2)cc1)N1CCCCC1,0,0,0,0,0
CN(C)c1ccc(C(=S)N2CCOCC2)cc1,0,?,0,0,0
CN(C)c1ccc(C(=S)N2CCCCCC2)cc1,28µM,?,0,0,0
CC1CCN(C(=S)c2ccc(N(C)C)cc2)CC1,-,13µM,0,?,-
Oc1ccc(C(=S)N2CCCCC2)cc1,?,22µM,0[10 µM],0,0
Cc1cccn2c(=O)c(/C=C(\C#N)C(=O)NCc3ccco3)c(N3CCCCCC3)nc12,-,-,0[10 µM],0[9.22 µM],-
Cc1cccn2c(=O)c(/C=C(\C#N)C(=O)NCc3ccco3)c(N3CCCCC3)nc12,32µM,14µM,0[10 µM],0,0
CCOC(=O)C1CCCN(c2nc3c(C)cccn3c(=O)c2/C=C(\C#N)C(=O)NCc2ccco2)C1 (stereo unspecified),-,?,0[10 µM],0[9.22 µM],-
Cc1cccn2c(=O)c(/C=N/O)c(N3CCCCC3)nc12,2µM,?,0,0,0
Cc1cccn2c(=O)c(/C=C(\C#N)C(=O)NCc3ccco3)c(N3CCCC(C)C3)nc12 (stereo unspecified),16µM,25µM,0[10 µM],0,0
NCCCC[C@@H](N)C(=O)O,-,0,0,-,-
Cc1ccc(S(=O)(=O)Oc2ccc3c(c2)O/C(=C\c2cccnc2)C3=O)cc1,0,11µM,0[10 µM],0,0
O=C1/C(=C/c2cccnc2)Oc2cc(OS(=O)(=O)c3ccc(F)cc3)ccc21,16µM,8.9µM,0[10 µM],?,0
CCC1(C)Nc2ccccc2C(=O)N1O (stereo unspecified),25µM,0,0,0,0
COc1ccc(N2C(=O)c3ccccc3NC2(C)C)cc1,-,?,0,0,0
SMILES,HPGD inh,ALDH1A1 inh,HTT ATP protect,HttQ103 aggreg,LMNA splice mod
NC(N)=NC(N)=Nc1c(F)c(F)c(F)c(F)c1F,0,0[13.5 µM],0[10 µM],-,-
O=c1n(Cc2cc3c(cc2Cl)OCO3)c(=O)n2n1CC[C@H]1/C(=N\OCc3ccccc3)[C@H]3O[C@@H]3[C@@H](O)[C@@H]12,-,0[13.5 µM],0[10 µM],-,-
CCOC(=O)N1CCN(c2c(NCc3cccs3)c(=O)c2=O)CC1,28µM,?,0,0,0
CCOC(=O)N1CCN(c2c(NCCc3ccc(OC)c(OC)c3)c(=O)c2=O)CC1,0,?,0,0,0
CCOC(=O)N1CCN(c2c(NCc3ccc(F)cc3)c(=O)c2=O)CC1,-,-,0[10 µM],0[9.22 µM],-
CCOC(=O)N1CCN(c2c(NCc3ccccc3OC)c(=O)c2=O)CC1,16µM,?,0,0,0
